Experimental findings from the supplement of paper PMC9135407 are described below.

This assay relates to primary human hepatic stellate cells (donor 1). The experiment in a line: scaled lipid accumulation score (0 = DMSO-like, 1 = nortriptyline-like); higher = stronger HSC inactivation (lipid re-accumulation), active = hit call of the paper. Conditions: 48 h.
The mark [1] stands for this setting: library stock concentration: 3.33 mM.
Where [2] appears, read: library stock concentration: 10 mM.
[3] abbreviates: library stock concentration: 1 mM.

The structures appear in SMILES notation. Values joined by “and” are separate entries in the source; they are usually repeats but may differ in a detail not shown here. Equal entries are not always repeated. Structures can show the parent of a compound that is named as a salt. Hit rate of the full screen: of about 5,800 compounds, about 620 (11%) showed activity.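 The calls were made as follows: active = score above a cut-off or among the top three wells of a plate; in these data no inactive exceeds 0.85.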 The sample as a whole holds a higher share of actives than the screen did.

Regarding `Nc1n[nH]c(N)c1N=Nc1ccc(O)cc1` [Cdk9 Inhibitor II], the “scaled lipid accumulation score” value under setting [1] was ≤ 0 (inactive).
As for `O=C(O)Cn1c(C(=O)Nc2nc(-c3ccccc3Cl)cs2)cc2ccccc21`, under setting [2], the “scaled lipid accumulation score” value is ≤ -0.001 (inactive).
Consider `CC1=CC(=O)C2=C(C)CC[C@@H]3[C@H](OC(=O)[C@H]3C)[C@@H]12` [Leucomisine], for which the “scaled lipid accumulation score” value was ≤ 0 (inactive).
Take `CCCCC[C@H](O)/C=C/[C@H]1C(=O)C[C@H](O)[C@@H]1CCCCCCC(=O)O` [Prostaglandin D1]: the “scaled lipid accumulation score” value under setting [3] was 0.018 (inactive).
For the molecule `CCCCC[C@H](O)/C=C/[C@H]1C(=O)C=C[C@@H]1C/C=C\CCCC(=O)O` [Prostaglandin J2], the “scaled lipid accumulation score” value under setting [3] was ≤ 0 (inactive) and ≤ -0.021 (inactive).
For `C[C@]1(O)C[C@@H](c2nc(-c3ccc4ccc(-c5ccccc5)nc4c3)c3c(N)nccn32)C1`, the “scaled lipid accumulation score” value (library stock concentration: 80 uM) is 0.05 (inactive), the “scaled lipid accumulation score” value (library stock concentration: 400 uM) was ≤ -0.009 (inactive), the “scaled lipid accumulation score” value (library stock concentration: 2 mM) was ≤ -0.009 (inactive) and the “scaled lipid accumulation score” value under setting [2] was ≤ -0.009 (inactive).
For the molecule `C[C@]1(O)C[C@@H](c2nc(-c3ccc4ccc(-c5ccccc5)nc4c3)c3c(N)nccn32)C1` [OSI-906 (Linsitinib)], the “scaled lipid accumulation score” value was ≤ 0 (inactive) under setting [1] and ≤ 0 (inactive) under setting [2].
Turning to `CC1CNCCN1S(=O)(=O)c1cccc2cnccc12` (configuration not stated), the “scaled lipid accumulation score” value under setting [2] is 0.081 (inactive).
In the case of `NCCCCCCCCCCNS(=O)(=O)c1cccc2c(Cl)cccc12` [A-7 hydrochloride], the “scaled lipid accumulation score” value under setting [2] was 0.41 (inactive).
Still for that read-out and setting: with `Cl.O=S(=O)(c1cccc2c(Cl)cccc12)N1CCCNCC1` the figure was 0.935 (active).
Still for that read-out and setting: with `Cl.O=S(=O)(c1cccc2c(Cl)cccc12)N1CCCNCC1` [ML 9 hydrochloride] the figure was 0.941 (active).
Consider `CCCCCCCC/C=C\CCCCCC(=O)OC` [cis-7-Hexadecenoic Acid methyl ester], for which the “scaled lipid accumulation score” value under setting [3] was ≤ 0 (inactive).
Regarding `CNc1nc(Nc2cn(C(C)(C)C#N)nc2C)ncc1C(F)(F)F`, the “scaled lipid accumulation score” value by setting is: under setting [1], ≤ -0.009 (inactive); under setting [2], 0.132 (inactive).
For `N[C@@H]1[C@H]2CN(c3nc4c(cc3F)c(=O)c(C(=O)O)cn4-c3ccc(F)cc3F)C[C@@H]12` [Trovafloxacin mesylate], under setting [2], the “scaled lipid accumulation score” value was 0.112 (inactive).
For the molecule `CCCCCCCCCC(=O)NC(CN1CCOCC1)C(O)c1ccccc1` (racemic), under setting [3], the “scaled lipid accumulation score” value is ≤ -0.021 (inactive).
In the case of `Cc1ccc(C(=O)Cn2c3c(sc2=N)CCCC3)cc1` [Pifithrin-.alpha.], the “scaled lipid accumulation score” value under setting [3] was ≤ 0 (inactive).
Consider `O=C(O)CCC/C=C\C[C@@H]1[C@@H](/C=C/[C@@H](O)CCc2cccc(C(F)(F)F)c2)[C@H](O)C[C@@H]1O` [17-trifluoromethylphenyl trinor Prostaglandin F2.alpha.], for which the “scaled lipid accumulation score” value under setting [3] was ≤ 0 (inactive).
Regarding `CCN(CC)C(=O)CCC/C=C\C[C@@H]1[C@@H](/C=C/[C@@H](O)CCc2ccccc2)[C@H](O)C[C@@H]1O` [17-phenyl trinor Prostaglandin F2.alpha. diethyl amide], under setting [3], the “scaled lipid accumulation score” value was ≤ 0 (inactive).
On to `CCS(=O)(=O)N(C)[C@H]1c2cc(C#N)ccc2OC(C)(C)[C@@H]1O` [(-)-[3R,4S]-Chromanol 293B], for which the “scaled lipid accumulation score” value under setting [2] is 0.037 (inactive).
`NC(CCC(=O)NC(CSN=O)C(=O)NCC(=O)O)C(=O)O` [S-Nitroso-L-glutathione]: the “scaled lipid accumulation score” value under setting [3] was 0.026 (inactive).
With `CNS(=O)(=O)c1ccc(NC(=O)c2ccccc2C(=O)O)cc1` [Phthalysulfathiazole], the “scaled lipid accumulation score” value (library stock concentration: 4.8 mM) was ≤ 0 (inactive).
For the molecule `O=C1C(SCCO)=C(SCCO)C(=O)c2ccccc21` [listing 1 of 3 here], the “scaled lipid accumulation score” value (library stock concentration: 16.1 mM) is 1.05 (active).
For `O=C1C(SCCO)=C(SCCO)C(=O)c2ccccc21` [listing 2 of 3 here], the “scaled lipid accumulation score” value under setting [2] was 0.156 (inactive).
Consider `N[C@@H](CO)c1ccccc1` [(R)-(-)-2-Phenylglycinol], for which the “scaled lipid accumulation score” value under setting [3] was ≤ 0 (inactive).
`O=C1C(SCCO)=C(SCCO)C(=O)c2ccccc21` [listing 3 of 3 here]: under setting [2], the “scaled lipid accumulation score” value was 1.2 (active).
Regarding `O=C1c2cccc(O)c2C(=O)c2c(O)cccc21` [Danthron], where the note is “library stock concentration: 8.3 mM”, the “scaled lipid accumulation score” value is 0.038 (inactive).
Consider `CCN(c1ccccc1)c1cc(=NC)n(C)c(C)n1`, for which, under setting [2], the “scaled lipid accumulation score” value is ≤ 0 (inactive).
Take `CN(C)CCCCCCOc1ccc(-n2ccnc2)cc1`: the “scaled lipid accumulation score” value under setting [3] is 0.054 (inactive) and 0.003 (inactive).
Consider `NC(N)=N[C@@H](CCC(=O)O)C(=O)O` [.alpha.-Guanidinoglutaric Acid], for which, under setting [3], the “scaled lipid accumulation score” value was ≤ 0 (inactive).
As to `NC(N)=N[C@@H](CCC(=O)O)C(=O)O` [alpha-Guanidinoglutaric acid], the “scaled lipid accumulation score” value under setting [2] is ≤ -0.007 (inactive).
In the case of `O=C(Nc1cccc(C(F)(F)F)c1)Nc1cc(S(=O)(=O)NC2CC2)ccc1-c1ccsc1`, the “scaled lipid accumulation score” value reads like this: under setting [1], 0.022 (inactive); under setting [2], 0.632 (inactive).
For `OC(CC1c2ccccc2-c2cncn21)C1CCCCC1` (configuration not stated), in that order: ≤ -0.009 (inactive) and 0.209 (inactive).
In the case of `Cc1ccc(Nc2c(F)cccc2Cl)c(CC(=O)O)c1` [Lumiracoxib], the “scaled lipid accumulation score” value reads like this: under setting [1], ≤ 0 (inactive); under setting [2], 0.025 (inactive).
On to `Cc1ccc(Nc2c(F)cccc2Cl)c(CC(=O)O)c1`, for which, under setting [2], the “scaled lipid accumulation score” value was ≤ 0 (inactive).
Consider `CCCCC[C@H](O)/C=C/[C@@H]1c2cc(CCCCC(=O)O)n(-c3ccccc3)c2C[C@H]1O` [Piriprost (potassium salt)], for which the “scaled lipid accumulation score” value under setting [3] is ≤ 0 (inactive).
`O=c1c2ccccc2nc2n1CCc1c-2[nH]c2ccccc12` [Rutaecarpine] [listing 1 of 2 here]: the “scaled lipid accumulation score” value under setting [2] was 0.975 (active).
For `O=c1c2ccccc2nc2n1CCc1c-2[nH]c2ccccc12` [Rutaecarpine] [listing 2 of 2 here], the “scaled lipid accumulation score” value under setting [1] is ≤ 0 (inactive) and the “scaled lipid accumulation score” value under setting [2] is 0.58 (inactive).
Turning to `CN1CCc2ccccc2Cc2[nH]c3ccccc3c2CC1`, under setting [2], the “scaled lipid accumulation score” value is 0.244 (inactive).
On to `CCC(CC)(NC(=O)C(C)C)C(=O)N[C@@H](CCCN=C(N)N)C(=O)NC1(C(=O)NC(c2ccc(F)cc2)c2ccc(F)cc2)CCCC1`, for which the “scaled lipid accumulation score” value runs as follows: under setting [1], ≤ -0.009 (inactive); under setting [2], ≤ 0 (inactive).
For `Cc1cnc(-c2cc(N3CCN(C(=O)CCS(C)(=O)=O)CC3)ncc2Cl)c(C)c1`, in that order: ≤ 0 (inactive) and ≤ 0 (inactive).
`CCC(C)[C@H](NC(=O)[C@H](CCCCN)NC(=O)[C@H](CCCCN)NC(=O)[C@H](C)NC(=O)[C@H](CC(C)C)NC(=O)[C@H](C)NC(=O)[C@H](C)NC(=O)[C@H](CC(C)C)NC(=O)[C@H](C)NC(=O)[C@H](CCCCN)NC(=O)[C@H](CC(C)C)NC(=O)[C@H](CC(N)=O)NC(=O)[C@@H](N)[C@@H](C)CC)C(=O)N[C@@H](CC(C)C)C(N)=O` (some centres not stated) [Mastoparan]: the “scaled lipid accumulation score” value (library stock concentration: 3 mM) was ≤ -0.012 (inactive).
